About 83,000 compounds went through this panel and 20% of them were active in at least one assay; those are over-represented in the sample as a whole.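 Cells were grown in 96-well plates and exposed to the test compound at a single concentration for 48 hours; results are reported as percent growth, with values below 10 considered active.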 Active and inactive are the calls of the source.
Test system: SR leukemia
Experiment: NCI-60 one-dose screen, 48 h (100 = growth as untreated, 0 = no growth, -100 = all killed)
Conditions: 10 µM

`COc1ccc(-c2csc(NC(=O)c3ccc(Cc4n[nH]c(=O)c5cccnc45)cc3)n2)cc1` was tested. Which growth did it give?
Its growth is 118% (inactive).

How did the growth turn out when `COc1cc(-c2nn(-c3cccc(NC(=O)CCN4CCN(Cc5ccccc5)CC4)c3)cc2-c2ccncc2)ccc1Cl` was run?
Its growth is -28.5% (active).

`COc1cc2cc(Oc3ccc(NC(=O)c4cc(C(F)(F)F)cc(C(F)(F)F)c4)cc3)c(C)nc2cc1OC` was tested. Which growth did it give?
The growth was 52.8% (inactive).

How did the growth turn out when `C[C@]12CCC3c4ccc(O)cc4C[C@@H](CCCCCCCCCS(=O)CCCC(F)(F)C(F)(F)F)C3C1CC[C@@H]2O` (some centres not stated) was run?
Its growth is 44.6% (inactive).

How did the growth turn out when `Cc1cc(Cl)ccc1Nc1nc(C(F)(F)F)ccc1C(=O)N/N=C/c1cccc(O)c1` was run?
The growth was -13% (active).

`COc1cc(C(=O)/C=C/c2c[nH]c3ccccc23)cc(OC)c1OC` was tested. Which growth did it give?
The growth was 14.3% (inactive).

For `CCOC(=O)CC(S(=O)(=O)c1ccccc1)S(=O)(=O)c1ccccc1`, which growth is on record?
The growth was 89.1% (inactive).

With `CCNCC(=O)Nc1ccc(C(=O)OCC)cc1` as the compound, how does the growth read?
Its growth is 82.3% (inactive).

For `CCCc1cn(CC(=O)Nc2nc3ccccc3s2)nn1`, which growth is on record?
The growth was 110% (inactive).

How did the growth turn out when `COc1cc2cc(Oc3ccc(NC(=O)Nc4ccc(Cl)c(C(F)(F)F)c4)cc3)c(C)nc2cc1OC` was run?
The growth was -32.5% (active).

With `COc1cc(/C=C2\CCCC3=C2NC(N)=NC3c2cc(OC)c(OC)c(OC)c2)cc(OC)c1OC` (configuration not stated) as the compound, how does the growth read?
The growth was 1.07% (active).

With `COc1ccc(-c2cc(-c3ccc(Cl)cc3)nc(SCCCCCCC(=O)NO)n2)cc1OC` as the compound, how does the growth read?
The growth was 21.3% (inactive).

How did the growth turn out when `COc1cc2ncnc(NC3CCC(O)CC3)c2cc1OC` (configuration not stated) was run?
Its growth is 77.4% (inactive).

With `COc1cc(C)ccc1Oc1nc(Nc2ccc(N3CCOCC3)cc2)ncc1NC(=O)Nc1cc(C(F)(F)F)cc(C(F)(F)F)c1` as the compound, how does the growth read?
Its growth is 28.3% (inactive).

How did the growth turn out when `CCC(C)[C@H](NC(C)=O)C(=O)N[C@@H](CCCNC(=N)N)C(=O)N[C@@H](CCCCN)C(=O)N[C@@H](CC1CCC(O)CC1)C(=O)NC(C(=O)N[C@@H](CCSC)C(=O)N[C@@H](CCCNC(=N)N)C(=O)N[C@@]1(C)CCC/C=C\CCC[C@@](C)(C(=O)NC(C(=O)N[C@@H](CCC(=O)O)C(=O)N[C@@H](CC(C)C)C(=O)N[C@H](C(=O)N[C@@H](CCC(=O)O)C(N)=O)C(C)C)[C@@H](C)O)NC(=O)[C@H](CCC(N)=O)NC(=O)[C@H](CC(C)C)NC(=O)[C@H](CC(C)C)NC1=O)[C@@H](C)O` (some centres not stated) was run?
The growth was 98.5% (inactive).

Which growth does the source give for `CN1C(=O)C2(Nc3cc(Cl)ccc3S2)c2cc(Cl)ccc21` (configuration not stated) here?
Its growth is 70.6% (inactive).

`CC(=O)Nc1ccc2c(c1)C(=O)c1cccc(C(=O)O)c1-2` was tested. Which growth did it give?
Its growth is 123% (inactive).

For `O=C(CNc1nnc(-c2cccnc2SCc2ccccc2)s1)Nc1nc(Cl)cc(Cl)n1`, which growth is on record?
Its growth is 98.5% (inactive).

For `CCOC(=O)c1cc(C(=O)c2cc(OC)c(OC)c(OC)c2)n2nc(C)ccc12`, which growth is on record?
Its growth is 23% (inactive).

`COc1cc(/C=C/c2cc(/C=C/c3ccc(O)c(OC)c3)[nH]c(=O)n2)ccc1O` was tested. Which growth did it give?
Its growth is 27.2% (inactive).

With `O=C1CSC(=S)N1/N=C/c1ccc(Cl)s1` as the compound, how does the growth read?
Its growth is 98.2% (inactive).

For `COc1ccc(-c2onc(N)c2-c2cc(OC)c3c(c2)OCO3)cc1`, which growth is on record?
The growth was 9.86% (active).

How did the growth turn out when `COc1cc(/C=C/c2cc(/C=C/c3ccc(O)c(OC)c3)n(C(=O)Nc3ccc(C)cc3)n2)ccc1O` was run?
The growth was -14.7% (active).

How did the growth turn out when `COc1cc(NC(=O)Nc2cnc(Nc3ccc(N4CCOCC4)cc3)nc2Oc2cccc(OC)c2)cc(OC)c1` was run?
Its growth is 46.1% (inactive).

With `CC(=O)N[C@H](C(=O)N[C@@H](CCCNC(=N)N)C(=O)N[C@@H](CCCCN)C(=O)N[C@@H](CCCNC(=N)N)C(=O)NC(C(=O)N[C@@H](CC(C)C)C(=O)N[C@@H](CCCNC(=N)N)C(=O)N[C@@]1(C)CCC/C=C\CCC[C@@](C)(C(=O)N[C@@H](CCCNC(=N)N)C(=O)N[C@@H](CCC(=O)O)C(=O)N[C@@H](CC(C)C)C(=O)N[C@H](C(=O)N[C@@H](CCC(=O)O)C(N)=O)C(C)C)NC(=O)[C@H](CCC(N)=O)NC(=O)[C@H](CC(C)C)NC(=O)[C@H](CC(C)C)NC1=O)[C@@H](C)O)C(C)C` (some centres not stated) as the compound, how does the growth read?
The growth was 14% (inactive).

Which growth does the source give for `Oc1ccc(/C=N/N=C2c3ccccc3-c3ccccc32)c(O)c1` here?
Its growth is 54% (inactive).

Which growth does the source give for `C[C@@H](C[C@H](CCO)c1ccccc1)c1ccc2ccccc2c1` here?
Its growth is -41.4% (active).

Test system: RPMI-8226 leukemia
Experiment: as above
Conditions: 10 µM

`Oc1cccc(-c2nc3sccn3c2-c2ccncn2)c1` was tested. Which growth did it give?
Its growth is 118% (inactive).

For `CCOC(=O)c1cc(C(=O)c2cc(OC)c(OC)c(OC)c2)n2ccc(-c3cc[n+](CC(=O)c4cc(OC)c(OC)c(OC)c4)cc3)cc12`, which growth is on record?
The growth was -22.2% (active).

With `C[C@H]1[C@H](OC(=O)CCC(=O)O)O[C@@H]2O[C@]3(C)CC[C@H]4[C@H](C)CC[C@@H]1[C@@]24OO3` as the compound, how does the growth read?
Its growth is 25.8% (inactive).

For `COc1ccc(C(=O)N/N=C/c2cc(C(F)(F)F)ccc2Cl)cc1`, which growth is on record?
Its growth is 121% (inactive).

`COc1ccc(-c2cc(-c3ccc(Cl)cc3)nc(SCCCC(=O)NO)n2)cc1OC` was tested. Which growth did it give?
The growth was -6.19% (active).

For `CCC(=O)OC1CCC2C3CCC(=O)OC3C(C)(CCC(=O)O)CC12C` (configuration not stated), which growth is on record?
Its growth is 6.49% (active).

`OCC1OC(n2ccc3c(NO)ncnc32)C(O)C1O` (configuration not stated) was tested. Which growth did it give?
The growth was -21.7% (active).

How did the growth turn out when `CC(C)(C)c1ccc(S(=O)(=O)N[C@H]2CC[C@H]3[C@@H]4CCc5cc(O)c([N+](=O)[O-])cc5[C@H]4CC[C@]23C)cc1` was run?
The growth was 67.3% (inactive).

For `COc1cc(-c2nn(-c3cccc(NC(=O)CCNc4ccc(N5CCOCC5)cc4)c3)cc2-c2ccncc2)ccc1Cl`, which growth is on record?
The growth was 15.5% (inactive).

With `COc1cc(-c2nn(-c3cccc(NC(=O)CN4CCOCC4)c3)cc2-c2cccnc2)ccc1Cl` as the compound, how does the growth read?
Its growth is 60.5% (inactive).

With `O=C(CCCSc1nc(-c2ccccc2)cc(-c2ccc(Cl)cc2)n1)NO` as the compound, how does the growth read?
The growth was -6.47% (active).

How did the growth turn out when `CC(C)N(CCOc1cccc(-c2nc3sccn3c2-c2ccnc(S(C)(=O)=O)n2)c1)C(C)C` was run?
Its growth is 37.7% (inactive).

How did the growth turn out when `O=C(CCC(C(=O)c1ccccc1)c1ccccc1)c1ccccc1` (configuration not stated) was run?
The growth was 64.9% (inactive).

How did the growth turn out when `COc1ccc(-c2csc(NC(=O)c3ccc(Cc4n[nH]c(=O)c5cccnc45)cc3)n2)cc1` was run?
Its growth is 82.6% (inactive).

For `COc1cc(-c2nn(-c3cccc(NC(=O)CCN4CCN(Cc5ccccc5)CC4)c3)cc2-c2ccncc2)ccc1Cl`, which growth is on record?
The growth was -23.2% (active).

For `COc1cc2cc(Oc3ccc(NC(=O)c4cc(C(F)(F)F)cc(C(F)(F)F)c4)cc3)c(C)nc2cc1OC`, which growth is on record?
Its growth is 17.7% (inactive).

Which growth does the source give for `C[C@]12CCC3c4ccc(O)cc4C[C@@H](CCCCCCCCCS(=O)CCCC(F)(F)C(F)(F)F)C3C1CC[C@@H]2O` (some centres not stated) here?
The growth was 62.5% (inactive).

How did the growth turn out when `Cc1cc(Cl)ccc1Nc1nc(C(F)(F)F)ccc1C(=O)N/N=C/c1cccc(O)c1` was run?
Its growth is 24.1% (inactive).

`COc1cc(C(=O)/C=C/c2c[nH]c3ccccc23)cc(OC)c1OC` was tested. Which growth did it give?
Its growth is 10.3% (inactive).

With `CCOC(=O)CC(S(=O)(=O)c1ccccc1)S(=O)(=O)c1ccccc1` as the compound, how does the growth read?
The growth was 97.4% (inactive).

Which growth does the source give for `CCNCC(=O)Nc1ccc(C(=O)OCC)cc1` here?
The growth was 104% (inactive).

`CCCc1cn(CC(=O)Nc2nc3ccccc3s2)nn1` was tested. Which growth did it give?
The growth was 112% (inactive).

With `COc1cc2cc(Oc3ccc(NC(=O)Nc4ccc(Cl)c(C(F)(F)F)c4)cc3)c(C)nc2cc1OC` as the compound, how does the growth read?
Its growth is -26.4% (active).

For `COc1cc(/C=C2\CCCC3=C2NC(N)=NC3c2cc(OC)c(OC)c(OC)c2)cc(OC)c1OC` (configuration not stated), which growth is on record?
Its growth is -15.4% (active).

With `COc1ccc(-c2cc(-c3ccc(Cl)cc3)nc(SCCCCCCC(=O)NO)n2)cc1OC` as the compound, how does the growth read?
Its growth is -9.15% (active).

`COc1cc2ncnc(NC3CCC(O)CC3)c2cc1OC` (configuration not stated) was tested. Which growth did it give?
Its growth is 104% (inactive).

`COc1cc(C)ccc1Oc1nc(Nc2ccc(N3CCOCC3)cc2)ncc1NC(=O)Nc1cc(C(F)(F)F)cc(C(F)(F)F)c1` was tested. Which growth did it give?
Its growth is 61.9% (inactive).

Which growth does the source give for `CCC(C)[C@H](NC(C)=O)C(=O)N[C@@H](CCCNC(=N)N)C(=O)N[C@@H](CCCCN)C(=O)N[C@@H](CC1CCC(O)CC1)C(=O)NC(C(=O)N[C@@H](CCSC)C(=O)N[C@@H](CCCNC(=N)N)C(=O)N[C@@]1(C)CCC/C=C\CCC[C@@](C)(C(=O)NC(C(=O)N[C@@H](CCC(=O)O)C(=O)N[C@@H](CC(C)C)C(=O)N[C@H](C(=O)N[C@@H](CCC(=O)O)C(N)=O)C(C)C)[C@@H](C)O)NC(=O)[C@H](CCC(N)=O)NC(=O)[C@H](CC(C)C)NC(=O)[C@H](CC(C)C)NC1=O)[C@@H](C)O` (some centres not stated) here?
The growth was 95% (inactive).

`CN1C(=O)C2(Nc3cc(Cl)ccc3S2)c2cc(Cl)ccc21` (configuration not stated) was tested. Which growth did it give?
Its growth is 80.4% (inactive).

`CC(=O)Nc1ccc2c(c1)C(=O)c1cccc(C(=O)O)c1-2` was tested. Which growth did it give?
Its growth is 105% (inactive).

For `O=C(CNc1nnc(-c2cccnc2SCc2ccccc2)s1)Nc1nc(Cl)cc(Cl)n1`, which growth is on record?
The growth was 108% (inactive).

Which growth does the source give for `CCOC(=O)c1cc(C(=O)c2cc(OC)c(OC)c(OC)c2)n2nc(C)ccc12` here?
The growth was 18% (inactive).

For `COc1cc(/C=C/c2cc(/C=C/c3ccc(O)c(OC)c3)[nH]c(=O)n2)ccc1O`, which growth is on record?
Its growth is 62.5% (inactive).

`O=C1CSC(=S)N1/N=C/c1ccc(Cl)s1` was tested. Which growth did it give?
Its growth is 97.4% (inactive).

Which growth does the source give for `COc1ccc(-c2onc(N)c2-c2cc(OC)c3c(c2)OCO3)cc1` here?
Its growth is 26.7% (inactive).

`COc1cc(/C=C/c2cc(/C=C/c3ccc(O)c(OC)c3)n(C(=O)Nc3ccc(C)cc3)n2)ccc1O` was tested. Which growth did it give?
The growth was -14.5% (active).

With `COc1cc(NC(=O)Nc2cnc(Nc3ccc(N4CCOCC4)cc3)nc2Oc2cccc(OC)c2)cc(OC)c1` as the compound, how does the growth read?
Its growth is 53.3% (inactive).

How did the growth turn out when `CC(=O)N[C@H](C(=O)N[C@@H](CCCNC(=N)N)C(=O)N[C@@H](CCCCN)C(=O)N[C@@H](CCCNC(=N)N)C(=O)NC(C(=O)N[C@@H](CC(C)C)C(=O)N[C@@H](CCCNC(=N)N)C(=O)N[C@@]1(C)CCC/C=C\CCC[C@@](C)(C(=O)N[C@@H](CCCNC(=N)N)C(=O)N[C@@H](CCC(=O)O)C(=O)N[C@@H](CC(C)C)C(=O)N[C@H](C(=O)N[C@@H](CCC(=O)O)C(N)=O)C(C)C)NC(=O)[C@H](CCC(N)=O)NC(=O)[C@H](CC(C)C)NC(=O)[C@H](CC(C)C)NC1=O)[C@@H](C)O)C(C)C` (some centres not stated) was run?
The growth was -11% (active).

With `Oc1ccc(/C=N/N=C2c3ccccc3-c3ccccc32)c(O)c1` as the compound, how does the growth read?
The growth was 72.8% (inactive).

`C[C@@H](C[C@H](CCO)c1ccccc1)c1ccc2ccccc2c1` was tested. Which growth did it give?
The growth was -18.8% (active).

Reference: PubChem BioAssay (NCI)
